# In PubChem BioAssay:
# Active and inactive are the calls of the source.
# Legend:
# [1] = E. coli DRC41 culture turbidity changes, primary screen, E. coli filamentation inducer project, strain DRC41, OD650, 48 h (AID 1152);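 further: E. coli MC1000 strain DRC41 lacking acrAB efflux pump and sulA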; details: E. coli DRC41 (acrAB sulA), higher = more signal, called active from +8 up or from −8 down
# [2] = small-molecule binders of probe aLefty1, primary screen, biochemical, small-molecule microarray, 635/667 nm fluorescence (AID 1153); details: higher = more signal;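 further: score merges spot fluorescence with signal-to-noise ratio from the scanned slide images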
# [3] = PSAC antagonists in infected red cells, primary screen, cell-based, P. falciparum Indochina, OD700, 1 h (AID 1154); details: P. falciparum Indochina infected RBC osmotic lysis, higher = more signal, called active from +8 up or from −8 down
# [4] = PSAC antagonists in infected red cells, primary screen, cell-based, P. falciparum Indochina, OD700, 2 h (AID 1155);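 further: lysis reports solute entry through the parasite surface anion channel PSAC; channel blockers reduce lysis of infected cells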; details: P. falciparum Indochina infected erythrocytes, osmotic lysis OD700; higher = more signal, called active from +8 up or from −8 down
# [5] = osmotic lysis modulators in infected erythrocytes, primary screen, PSAC antagonist project, cell-based, P. falciparum Indochina, OD700, 3 h (AID 1156); details: higher = more signal, called active from +8 up or from −8 down
# [6] = PSAC antagonists in infected red cells, primary screen, cell-based, P. falciparum Indochina, OD700, 18 h (AID 1157); details: P. falciparum Indochina infected erythrocytes, osmotic lysis OD700, 18 h; higher = more signal, called active from +8 up or from −8 down
# [7] = modulators of S6 phosphorylation in cells, primary screen, cell-based, A549, cytoblot, luminescence, serum-stimulated (AID 1158); details: A549 phospho-S6 cytoblot, 5 h, higher = more signal;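 further: serum-stimulated A549 lung adenocarcinoma cells; signal is phosphorylated S6 detected by cytoblot immunostaining with HRP secondary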
# [8] = molecular target: NADPH oxidase 2 (Homo sapiens) (UniProt P04839); assay: NOX2-dependent H2O2 signal modulators, primary screen, NOX inhibitor project, cell-based, HEK293-NOX2, PMA-stimulated, Amplex Red fluorescence (AID 1159); details: 45 min, higher = more signal, called active from +8 up or from −8 down; further: test concentration not given here
# [9] = molecular target: NADPH oxidase 4 (Homo sapiens) (UniProt Q9NPH5); assay: NOX4-dependent H2O2 signal modulators, primary screen, NOX inhibitor project, cell-based, HEK293-NOX4, tetracycline-induced, Amplex Red fluorescence (AID 1160); details: 45 min, higher = more signal, called active from +8 up or from −8 down
# [10] = molecular target: NADPH oxidase 5 (Homo sapiens) (UniProt Q96PH1); assay: NOX5-dependent H2O2 signal modulators, primary screen, NOX inhibitor project, cell-based, HEK293-NOX5, Amplex Red fluorescence (AID 1161); details: HEK293-NOX5, ionomycin, 45 min, higher = more signal
# [11] = A549 cell viability effects, profiling panel, calcein-AM fluorescence, 48 h, basal (AID 1162); details: higher = more signal; further: test concentration not given here
# [12] = adipocyte viability effects, profiling panel, cell-based, 3T3-L1 adipocytes, calcein-AM fluorescence, 48 h, basal (AID 1163); details: 3T3-L1 adipocytes viability, higher = more signal; further: test concentration not given here
# [13] = HepG2 cell viability effects, profiling panel, calcein-AM fluorescence, 48 h, basal (AID 1164); details: higher = more signal; further: test concentration not given here
# [14] = MM1S cell viability effects, profiling panel, calcein-AM fluorescence, 48 h, basal (AID 1165); details: higher = more signal;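 further: viability of MM1S multiple myeloma cells under basal unstimulated conditions; test concentration not given here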
# [15] = basal RPMI8226 viability, no added stimulus, profiling panel, cell-based, calcein-AM fluorescence, 48 h, PK04 Diversity Set (AID 1166); details: RPMI8226 myeloma viability, higher = more signal;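 further: cells grown under basal conditions without added stimulus; test concentration not given here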
# [16] = basal HepG2 mitochondrial membrane potential changes, profiling panel, cell-based, JC-1 fluorescence, 24 h, 100 nL compound (AID 1167); details: higher = more signal; further: test concentration not given here
# [17] = basal 3T3-L1 adipocyte mitochondrial potential changes, profiling panel, cell-based, JC-1 fluorescence, 3T3-L1 adipocytes, 24 h, 100 nL compound (AID 1168); details: JC-1 mitochondrial fluorescence, higher = more signal, called active from +8 up or from −8 down; further: test concentration not given here
# [18] = basal RPMI8226 mitochondrial membrane potential changes, profiling panel, cell-based, JC-1 fluorescence, 24 h, 100 nL compound (AID 1169); details: RPMI8226 myeloma, JC-1 mitochondrial potential fluorescence, higher = more signal; further: test concentration not given here
# [19] = basal MM1S mitochondrial membrane potential changes, profiling panel, cell-based, JC-1 fluorescence, 24 h, 100 nL compound (AID 1170); details: higher = more signal; further: test concentration not given here
# [20] = A549 lung cancer cell viability effects, profiling panel, resazurin fluorescence, 24 h, PK04 Diversity Set (AID 1171); details: higher = more signal, called active from +8 up or from −8 down; further: test concentration not given here
# NADPH oxidase 4 (Homo sapiens), sequence (Q9NPH5 whole entry, looked up): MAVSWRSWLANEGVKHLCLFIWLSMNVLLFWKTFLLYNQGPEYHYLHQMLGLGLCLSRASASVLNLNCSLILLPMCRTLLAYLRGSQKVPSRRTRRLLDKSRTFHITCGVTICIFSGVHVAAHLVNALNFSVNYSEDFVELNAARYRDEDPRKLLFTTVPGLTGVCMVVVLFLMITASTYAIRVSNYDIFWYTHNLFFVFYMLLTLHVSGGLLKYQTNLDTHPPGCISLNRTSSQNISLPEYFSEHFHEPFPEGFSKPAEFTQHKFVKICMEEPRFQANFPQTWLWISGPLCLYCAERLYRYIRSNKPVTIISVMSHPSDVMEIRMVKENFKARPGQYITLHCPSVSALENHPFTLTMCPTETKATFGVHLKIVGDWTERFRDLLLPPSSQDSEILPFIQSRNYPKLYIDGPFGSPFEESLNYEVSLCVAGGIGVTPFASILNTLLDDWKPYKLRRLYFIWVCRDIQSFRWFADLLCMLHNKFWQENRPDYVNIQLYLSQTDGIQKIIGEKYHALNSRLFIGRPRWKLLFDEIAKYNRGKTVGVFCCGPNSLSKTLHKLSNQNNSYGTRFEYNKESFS
# NADPH oxidase 5 (Homo sapiens), sequence (Q96PH1 whole entry, looked up): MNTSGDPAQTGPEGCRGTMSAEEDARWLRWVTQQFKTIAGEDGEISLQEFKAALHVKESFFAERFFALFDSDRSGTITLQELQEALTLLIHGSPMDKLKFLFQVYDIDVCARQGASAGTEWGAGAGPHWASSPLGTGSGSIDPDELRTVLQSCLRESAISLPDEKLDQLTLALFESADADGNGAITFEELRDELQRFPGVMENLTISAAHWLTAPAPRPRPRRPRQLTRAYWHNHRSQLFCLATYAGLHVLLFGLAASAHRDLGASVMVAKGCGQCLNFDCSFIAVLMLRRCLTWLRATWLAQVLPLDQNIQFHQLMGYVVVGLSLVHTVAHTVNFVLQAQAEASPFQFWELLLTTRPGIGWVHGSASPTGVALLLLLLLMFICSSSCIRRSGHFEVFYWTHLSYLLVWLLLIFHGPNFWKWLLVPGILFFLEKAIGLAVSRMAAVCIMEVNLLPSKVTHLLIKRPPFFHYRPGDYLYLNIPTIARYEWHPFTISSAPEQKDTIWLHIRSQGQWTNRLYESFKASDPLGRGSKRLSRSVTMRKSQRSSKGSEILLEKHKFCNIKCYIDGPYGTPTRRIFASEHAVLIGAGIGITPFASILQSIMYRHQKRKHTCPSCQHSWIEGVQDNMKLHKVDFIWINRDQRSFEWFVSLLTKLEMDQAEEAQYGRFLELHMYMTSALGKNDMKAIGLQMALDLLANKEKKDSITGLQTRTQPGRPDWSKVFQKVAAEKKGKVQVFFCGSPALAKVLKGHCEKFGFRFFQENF
# NADPH oxidase 2 (Homo sapiens), sequence (P04839 whole entry, looked up): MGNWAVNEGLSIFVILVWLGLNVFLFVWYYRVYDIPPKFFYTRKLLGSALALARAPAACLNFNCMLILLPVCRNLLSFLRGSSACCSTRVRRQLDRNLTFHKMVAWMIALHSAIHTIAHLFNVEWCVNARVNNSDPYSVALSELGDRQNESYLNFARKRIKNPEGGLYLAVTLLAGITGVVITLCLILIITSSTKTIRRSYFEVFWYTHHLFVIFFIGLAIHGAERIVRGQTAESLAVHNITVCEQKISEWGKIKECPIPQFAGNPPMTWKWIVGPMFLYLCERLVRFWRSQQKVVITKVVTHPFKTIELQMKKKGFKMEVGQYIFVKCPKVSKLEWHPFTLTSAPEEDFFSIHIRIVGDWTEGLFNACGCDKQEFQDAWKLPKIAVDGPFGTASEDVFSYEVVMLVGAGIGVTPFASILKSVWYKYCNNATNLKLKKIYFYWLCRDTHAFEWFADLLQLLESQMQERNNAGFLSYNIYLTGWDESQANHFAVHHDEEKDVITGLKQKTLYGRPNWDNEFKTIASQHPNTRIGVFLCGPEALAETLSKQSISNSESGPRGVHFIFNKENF
SMILES,z-score [1],composite z-score [2],z-score [3],z-score [4],z-score [5],z-score [6],z-score [7],z-score [8],z-score [9],z-score [10],z-score [11],z-score [12],z-score [13],z-score [14],z-score [15],z-score [16],z-score [17],z-score [18],z-score [19],z-score [20]
CC(C)C[C@@H]1NC(=O)[C@H]2C[C@@H](C(=O)O)[C@@H](c3ccc(O)cc3)N2C1=O,0.498 (inactive),0.0455,5.88 (inactive),1.66 (inactive),-1.66 (inactive),0.448 (inactive),-0.239,-1.72 (inactive),-2.25 (inactive),-0.356,0.48,0.0559,0.111,-2.7,0.25,1.27,-0.0304 (inactive),0.433,-0.0341,-0.0496 (inactive)
COc1ccc([Si](C)(C)[C@@H]2[C@@H](CC(=O)N3CCC[C@H]3CO)O[C@]3(C(=O)N(Cc4cccc(N5CCC5=O)c4)c4ccccc43)[C@H]2C)cc1,0.313 (inactive),0.792,4.64 (inactive),0.838 (inactive),-0.745 (inactive),0.496 (inactive),-0.0355,2.1 (inactive),1.29 (inactive),4.02,-0.208,-1.34,-4.16,-2.71,-4.33,-0.729,0.999 (inactive),-1,-2.19,-1.39 (inactive)
CC(=O)OC[C@H]1O[C@@H](ON=C[C@@H](C)[C@H](OCc2ccccc2)C(C)C)[C@H](OC(C)=O)[C@@H](OC(C)=O)[C@@H]1OC(C)=O,0.319 (inactive),0.113,0.857 (inactive),0.536 (inactive),1.04 (inactive),0.22 (inactive),0.761,-0.72 (inactive),0.404 (inactive),-0.856,0.605,-0.466,0.471,0.614,0.048,-0.148,0.0097 (inactive),0.386,-0.863,-1.23 (inactive)
CC(=O)OC[C@H]1O[C@H](CCON=C(C)CCN2CCc3nc(-c4ccccc4)c(-c4ccccc4)cc3C2)C=C[C@@H]1OC(C)=O,-0.132 (inactive),0.0446,2.65 (inactive),0.452 (inactive),0.676 (inactive),0.148 (inactive),-0.166,-2.87 (inactive),-0.455 (inactive),-2.78,0.396,0.235,0.2,-2.16,0.091,-0.273,-1.4 (inactive),0.168,-0.594,0.783 (inactive)
C=C(COC)/C(=C/C[C@H](OC(=O)c1ccncc1)c1ccc(CO)o1)c1cc(C(=O)OC)ccc1OC,0.165 (inactive),0.188,2.65 (inactive),0.189 (inactive),0.656 (inactive),0.013 (inactive),-0.0278,-0.564 (inactive),0.0937 (inactive),-0.413,-1.2,-0.256,-0.981,-0.43,-0.111,-0.47,-1.01 (inactive),0.126,0.00652,0.451 (inactive)
C#CCCCON=C1C[C@@H](O)[C@@H](O)[C@@H]2[C@@H]3C(=O)N([C@@H](C)c4ccccc4)C(=O)[C@@H]3CC[C@H]12,-1.08 (inactive),0.75,0.553 (inactive),-0.645 (inactive),-0.318 (inactive),-2.13 (inactive),-0.235,-0.599 (inactive),-1.21 (inactive),0.579,-0.858,-0.0991,-0.106,0.348,-1.39,0.359,0.114 (inactive),0.234,-0.53,-0.0314 (inactive)
CCN1C(=O)[C@H]2[C@H]3[C@H](O)[C@H](O)CC(=NO[C@@H]4O[C@H](CO)[C@@H](O)[C@H](O)[C@H]4O)[C@@H]3CC[C@H]2C1=O,0.0871 (inactive),-0.183,0.568 (inactive),0.283 (inactive),-0.846 (inactive),-0.0143 (inactive),0.345,0.0968 (inactive),0.303 (inactive),-0.0261,1.05,0.462,0.484,-0.944,0.0072,-0.608,0.725 (inactive),0.14,-0.385,-0.859 (inactive)
COC(=O)[C@@H]1CC[C@H](C)[C@@H](c2ccc(C)cc2)N1C(=O)c1ccc(C=NOC[C@@H](O)COCc2ccco2)cc1,1.06 (inactive),-0.255,5.79 (inactive),0.944 (inactive),-0.0224 (inactive),1.05 (inactive),-1.05,-0.0479 (inactive),-0.0106 (inactive),0.254,-0.181,0.346,-0.807,-1.32,-1.46,-2.38,-0.747 (inactive),0.304,-0.352,-0.45 (inactive)
C#CCCCON=C1C[C@@H](O)[C@@H](O)[C@@H]2[C@@H]3C(=O)N(c4cccc(Oc5ccccc5)c4)C(=O)[C@@H]3CC[C@@H]12,-0.164 (inactive),-0.0929,2.87 (inactive),1.29 (inactive),1.24 (inactive),0.354 (inactive),-0.512,-2.13 (inactive),-0.598 (inactive),-0.786,-0.559,0.43,-1.57,-0.399,-0.2,0.106,0.126 (inactive),-0.56,0.835,-0.248 (inactive)
